This is a sample that favours compounds with a hit; in the whole collection about 4.7% have one here.
TWEAK Fn14 block: blocks TWEAK-Fn14 interaction in a reporter cell assay; TWEAK-stimulated Fn14 reporter cells, luciferase luminescence, 8 h; inhibition, % at 10 µM; 360,000 tested, 2% active; in the data active = inhibition above about 50%
HSF1 inhib: HSF1 inhibition. NIH3T3-HGL HSE-luciferase, MG132-induced, luminescence 8 h; active compounds read low. activity change, negative = inhibition, % at 7.5 µM (by protocol). 300,000 tested, 0.77% active. AID 2098;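 active = more than half of replicate wells show activity change below -50%, luminescence cut by over half; inconclusive = some wells, but at most half, below -50%; inactive = no replicate well below -50%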;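 note: luciferase reports HSF-1 transcriptional activity via heat shock element; 0% = median of DMSO wells and -100% = zero luminescence signal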
EBV LMP1 NFkB: Epstein-Barr LMP1 NF-kappaB reporter inhibition | LMP1-induced NF-kappaB luciferase reporter cells, luminescence | inhibition, % at 12.5 µM | 350,000 tested, 0.69% active; in the data active = inhibition above about 41%; inconclusive = no clear call, values can overlap the other calls;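 note: 0% = neutral control wells and 100% = reference inhibitor control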
HSP90 refold inh: blocks HSP90-mediated luciferase refolding in reticulocyte lysate | Rabbit reticulocyte lysate, luciferase refolding luminescence, 3 h | inhibition, % at 5.6 µM | 290,000 tested, 0.91% active;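 active = inhibition above the screen-wide mean plus 3 SD, computed separately per campaign, cut at about 16% in these data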;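 note: 0% = DMSO wells and 100% = 60 µM geldanamycin wells; inhibitors lower the luminescence because luciferase stays unfolded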
HSF-1 act: increases HSF-1 driven luciferase reporter signal; NIH3T3-HGL HSF-1 luciferase reporter, MG132, 8 h; 100% = twice DMSO control signal; activation, % at 9 µM; AID 504408; 300,000 tested, 1.7% active;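 active = mean replicate activation of at least 50% with a set share of replicates each reaching 50%; inconclusive = only one of those two conditions met; inactive = mean below 50% and too few replicates reaching it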;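 note: 0% = median of the neutral control wells and 100% = twice that signal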
TROY signal inh: inhibitors of TROY-dependent NF-kB signaling | 360,000 tested, 0.98% active | AID 1347056 | inhibition, % at 10 µM | Q293 LMP1-TROYcd NF-kB luciferase reporter, 4 h;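 active = compounds whose plate-normalised and pattern-corrected inhibition of the luciferase reporter signal at the single screening dose is 50% or more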
The depositor's hits bear a star; ? = inconclusive; . = not tested or not shown.

SMILES	TWEAK Fn14 block	HSF1 inhib	EBV LMP1 NFkB	HSP90 refold inh	HSF-1 act	TROY signal inh
c1ccc(C2=NNC(=NC3CC3)SC2)cc1	63.3*	1.5	47.6*	13.0	8.6	-22.1
COCCCN1C(=O)c2[nH]nc(-c3ccccc3O)c2C1c1cccc(Cl)c1 (stereo not given)	28.0	36.1	13.1	11.3	71.1*	11.1
O=c1c(-c2cnn(-c3ccccc3)c2)coc2cc(O)ccc12	-24.0	73.2	-14.7	-1.6	94.2*	-26.1
COC(=O)c1c(C)[nH]c(C(=O)/C=C/c2ccccc2Cl)c1C	89.5*	4.4	-25.8	9.6	3.0	-18.8
Cc1cc(C)c2c(N)c(C(=O)NN3CC(=O)N(c4ccccc4F)CC3=O)sc2n1	103.2*	-4.7	-2.1	1.4	-11.2	-3.5
O=C(Cc1cccs1)N/N=C/C=C\c1ccco1	-14.7	64.4	-16.5	0.6	91.8*	9.6
CCOC(=O)C1=NN(c2ccc(C)cc2)C2(S1)SC(C(C)=O)=C(C)N2c1ccccc1 (stereo not given)	19.0	22.0	9.7	-4.0	61.8*	-24.8
CCOC(=O)c1ccc2nc(Nc3nc4ccc(F)cc4s3)sc2c1	99.3*	-80.0*	24.2	11.9	-82.4	87.2*
CCCn1c(CC)nc([N+](=O)[O-])c1Sc1ncn[nH]1	-0.7	.	6.8	.	.	-7.3
C[C@@H]1CN([C@H](C)CO)C(=O)CCCn2nncc2CO[C@@H]1CN(C)C(=O)NC1CCCCC1	1.8	.	1.2	.	.	-3.0
CCc1nnc(NS(=O)(=O)c2ccc(N/C=C\C(=O)c3ccc(F)cc3)cc2)s1	40.2	-1.7	-2.6	-6.6	11.2	72.5*
CCCCN1CC(COCc2ccccc2)Oc2cccc(OCc3ccc(OC)cc3)c2S1(=O)=O (stereo not given)	-44.1	.	-6.1	.	.	-7.5
N#CC1=C(N)NC(SCC(=O)Nc2ccccc2)=C(C#N)C12CCCCC2	9.2	39.9	-5.5	-0.1	71.2*	-13.3
CCOc1cc(C(=O)OC(C)C(=O)Nc2ccccc2OC)ccc1OCC(=O)N1CCOCC1 (stereo not given)	-24.2	.	-3.7	.	.	7.4
CCc1ccc(-c2n[nH]nc2C2=CC(=O)C[C@H](c3ccc(F)cc3)C2)cc1	32.6	.	0.4	.	.	42.5
COC(=O)c1ccc(Sc2nnnn2-c2ccccc2)c([N+](=O)[O-])c1	84.1*	2.4	-8.6	-0.1	14.1	35.6
COc1ccc(/C=c2\s/c(=C/C(=O)c3ccc(C)cc3)[nH]c2=O)c(OC)c1	-37.4	2.3	1.7	2.0	-3.0	-2.4
COc1cc(C2CC(c3cccs3)=NN2C(=O)CCl)ccc1OC(F)F (stereo not given)	-7.0	-67.1*	0.1	3.3	-72.5	-46.8
O=C1Nc2ccccc2CN2C(=O)c3cc(Cl)ccc3NC(=O)C12 (stereo not given)	-2.0	.	.	.	.	5.9
S=c1sc2c(Cl)ncnc2n1-c1ccccc1	42.8	477.7	27.1	-2.7	565.5*	29.9
Cc1cccc(OCC(=O)OC2CCN(C)CC2)c1	-18.1	-54.7*	-6.7	-1.6	-61.2	-50.6
CC1(C(=O)NS(=O)(=O)Cc2ccccc2)CCN1C(=O)Cc1cc(F)ccc1F (stereo not given)	3.6	.	.	.	.	1.5
COc1ccc(CNC(=O)c2cccc3c(-c4cnn(C)c4)coc23)cc1OC	45.0	.	.	.	.	42.3
COc1ccc(OC)c(CC(=O)Nc2ccc3c(c2)CCC3)c1	-0.6	0.5	-6.3	-0.8	12.2	8.4
CC(=O)Nc1cc(-c2cccc(C(=O)N(C)C)c2)cn2c(-c3ccc(C(C)=O)cc3)cnc12	5.7	.	.	.	.	9.3
SMILES	TWEAK Fn14 block	HSF1 inhib	EBV LMP1 NFkB	HSP90 refold inh	HSF-1 act	TROY signal inh
O=C(c1cc(C2CCCCN2S(=O)(=O)Cc2ccccc2)on1)N1CCOCC1 (stereo not given)	-0.9	.	.	.	.	9.4
COc1cc(/C=N/n2c(-c3ccc4c(c3)NC(=O)CO4)csc2=Nc2cccc(C)c2)ccc1O	65.3*	-3.4	-6.5	-1.5	-3.3	12.3
O=C1c2ccccc2C(=O)N1CCOc1ccccc1	-10.3	79.7	-25.8	-1.6	124.7*	-45.5
COc1ccc(-n2nnnc2C(c2cccc3ccccc23)N2CCN(C/C=C/c3ccccc3)CC2)cc1 (stereo not given)	9.9	.	.	.	.	5.4
CCOC(=O)[C@]12CCC=C1N(Cc1cccc3ccccc13)C(=O)[C@H](CC(=O)NCc1ccc(C)o1)C2	6.6	.	.	.	.	-11.1
CC(=O)N1N=C(c2ccco2)CC1c1cccs1 (stereo not given)	11.3	12.5	-12.2	0.8	15.4	-5.7
Cc1cccc(C)c1OCC(=O)N/N=C/C=C/c1ccco1	6.4	63.1	-19.4	-0.3	81.3*	-17.7
Cc1cc(/C=C2/NC(=O)N(c3ccccc3)C2=O)c(C)n1C(C)C	60.2*	5.5	1.9	4.8	21.0	47.8
Oc1c(Br)cc(Br)cc1/C=N/NC(=S)N[C@H]1CC2C=CC1C2 (stereo not given in full)	-22.0	10.0	-1.7	-1.6	11.3	17.0
COc1ccc2nc(C(c3ccc(C)cc3)n3c(-c4ccccc4Br)nc4ccccc43)[nH]c2c1 (stereo not given)	25.8	.	.	.	.	-14.6
O=C(NCCN1C(=O)S/C(=C\c2ccc(Cl)c(Cl)c2)C1=O)c1ccc2c(c1)C(=O)N(Cc1ccncc1)C2=O	58.1*	4.4	12.5	-2.6	9.7	-23.4
Cc1ccc(S(=O)(=O)Nc2ccccn2)c(C)c1	15.8	.	3.3	.	.	3.5
CC(C)CN(C(=O)c1cccs1)C1CCS(=O)(=O)C1 (stereo not given)	3.5	19.1	-6.2	.	62.3*	13.3
CCS(=O)(=O)N1Cc2ccccc2CC1C(=O)N(C)CC(=O)Nc1cccc(F)c1 (stereo not given)	21.4	-14.8	-2.5	.	-15.4	58.5*
COc1cccc(-c2c(C(=O)N/N=C/c3ccc(C)s3)nnn2-c2nonc2N)c1	8.3	-87.4*	-1.4	-3.2	-89.3	-5.2
COc1ccc2cnn(Cc3ccccc3)c(=O)c2c1OC	27.8	3.6	2.8	0.1	0.0	50.9*
O=C(NCc1ccccn1)C1CCN(S(=O)(=O)c2ccccc2)CC1	88.2*	-1.3	0.3	-2.1	-12.8	.
O=C(NCc1ccco1)C1CCN(S(=O)(=O)c2cccc([N+](=O)[O-])c2)CC1	-2.8	-79.8*	-6.8	2.7	-83.6	-30.1
O=[N+]([O-])c1ccc(C2CN=C(Nc3ccccc3)S2)cc1 (stereo not given)	-35.7	43.6	-4.3	3.3	64.5*	-47.3
CCCOc1ccc(-c2c(C(=O)N/N=C/c3ccccc3OCC)nnn2-c2nonc2N)cc1	-18.0	-68.5*	-2.2	9.4	-75.2	-7.5
COc1ccc(OC)c2c1sc(=NC(=O)c1ccco1)n2C	-30.4	1.1	52.8*	-0.2	-3.7	-13.2
Cc1ccc(S(=O)(=O)CCc2nnc(NC(=O)c3cnccn3)s2)cc1	-5.7	-2.2	19.9	5.7	2.6	-19.3
CC(=O)c1ccc(Nc2nc(C)cc(C)n2)cc1	-3.1	2.2	79.9*	-0.5	32.2	-49.7
Cc1ccc(C)c(CC(=O)N2CCCC(c3cc(C(=O)NCc4cccnc4)no3)C2)c1 (stereo not given)	-6.7	.	.	.	.	-18.4
